Assay outcomes (PubChem BioAssay)
SMN2 splice up = SMN2 splice variant enhancement | HEK293 SMN2-luciferase splicing reporter, luminescence, 30-36 h | Potency, µM (series often up to 46.1 µM), inactives show at the top dose activity change, positive = activation, usual class: activators | hit rate 2.8% among 210,000; note: % of control where 0% means no effect; nearly all actives have a fitted effect of over 55% in size
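HEK293 cells carry an SMN2 […]–luciferase reporter in which exon 7 inclusion puts luciferase in frame. Cells were plated 10-12 h before compound addition, then incubated 30-36 h at 37C. ONE-Glo luminescence was read; sodium butyrate at 4.5 mM final served as control.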
FLuc counter = inhibits or activates purified firefly luciferase, miR-21 counter-screen. hit rate 6.9% among 360,000. AID 588342. P08659. purified FLuc, Km substrates, luminescence inhibition. Potency, µM (highest dose often 57.5 µM), for the others: top-dose activity change, negative = inhibition, hits mostly inhibitors;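 note: plate controls were vehicle for no effect and reference inhibitor for full effect; nearly all actives have a fitted effect of over 55% in size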
Target sequence (P08659 whole entry, looked up): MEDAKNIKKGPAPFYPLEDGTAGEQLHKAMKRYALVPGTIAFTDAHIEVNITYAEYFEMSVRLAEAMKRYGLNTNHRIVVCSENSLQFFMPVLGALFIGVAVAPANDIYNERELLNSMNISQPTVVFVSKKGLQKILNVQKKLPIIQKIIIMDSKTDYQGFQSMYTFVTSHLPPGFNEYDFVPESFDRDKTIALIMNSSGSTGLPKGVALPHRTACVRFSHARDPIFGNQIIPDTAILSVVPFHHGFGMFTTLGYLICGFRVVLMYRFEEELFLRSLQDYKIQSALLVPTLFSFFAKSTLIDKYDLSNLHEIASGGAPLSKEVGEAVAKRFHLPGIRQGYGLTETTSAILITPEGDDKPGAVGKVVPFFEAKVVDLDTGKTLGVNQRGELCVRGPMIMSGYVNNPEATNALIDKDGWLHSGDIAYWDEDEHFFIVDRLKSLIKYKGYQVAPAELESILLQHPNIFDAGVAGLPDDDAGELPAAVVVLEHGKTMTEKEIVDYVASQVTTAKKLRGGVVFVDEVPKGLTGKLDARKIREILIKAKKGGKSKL
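Biochemical qHTS of compounds, final roughly 60 µM downward over six points, against 10 nM purified firefly luciferase using Km concentrations of substrates (10 uM D-luciferin, 10 uM ATP) in Tris acetate pH 7.5 buffer; luminescence output.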
Rab9 promoter act = Rab9 promoter activation; Huh7 Rab9 promoter-luciferase reporter, luminescence, 24 h; Potency, µM (doses to about 9.22 µM), for the others: at the top dose activation, negative = inhibition, hits mostly activators; hit rate 2.8% among 320,000; AID 485297; note: % of control where 0% means no effect; nearly all actives have a fitted effect of over 60% in size
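Huh7 reporter line, Rab9 promoter upstream of luciferase. Compound exposure 24 h at 37 °C in reduced-serum medium with 10% FBS. Read-out: luminescence.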
NPC1 promoter act = NPC1 promoter activation. Huh7 NPC1 promoter luciferase reporter, 24 h. Potency, µM (series often up to 9.22 µM), for inactives: top-dose activation, most hits filed as activators. hit rate 2.4% among 320,000; note: % of control where 0% means no effect; nearly all actives have a fitted effect of over 60% in size
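Huh7 reporter cells (NPC1 promoter driving luciferase) are dosed with compound for 24 h at 37 °C, 5% CO2; luciferase detection reagent is then added and luminescence measured after 10 min at ambient temperature.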
ELG1 genotoxic = induces genotoxicity in HEK293T cells with luciferase-tagged ELG1. HEK293T ELG1-luciferase reporter, luminescence, 16 h. Potency, µM (series often up to 46 µM), for the others: top-dose activity change, positive = activation, actives largely listed as activators. hit rate 1.3% among 330,000. AID 504466; note: % of control where 0% means no effect; nearly all actives have a fitted effect of over 60% in size
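Reporter readout depends on ELG1 protein level, which increases with genetic stress. After 16 hr compound exposure at 37 °C, luciferase activity was quantified using ONE-Glo.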
An asterisk follows results filed as active; u = inconclusive; x = no result shown; [ ] = dose if it differs, or a comment. Shown are actives, neighbours in structure and some others; about 7.4% of the full set was active somewhere. Calls come from the whole dose curve; as a rule, active = well fitted curve in the direction sought with a large enough effect; inconclusive = small, poorly fitted or top-dose-only effect, or another doubt; inactive = no such curve, though single readings can be large; an effect the other way counts as inactive or inconclusive. Potency is the fitted concentration of half-maximal effect.

SMILES | SMN2 splice up | FLuc counter | Rab9 promoter act | NPC1 promoter act | ELG1 genotoxic
Cc1ccc(C)c(OCC(=O)Nc2ccc3c(c2)OCO3)c1C | u | u | 0% | -2% | 1%
Cc1ccc(NC(=O)C2CCN(c3nc4ccccc4[nH]3)CC2)cc1Cl | x | -11% | x | x | x
CCCCNC(=O)CCn1c(=O)c2ccccc2n(Cc2ccccc2C#N)c1=O | -8% | -2% | x | x | x
O=[N+]([O-])c1ccc2nc(-c3ccncc3)[nH]c2c1 | x | 17µM* | 28% | u | u
COc1cccc(CNC(=O)C(C)n2c(=O)cc(-c3ccccc3)c3c(C)nn(C)c32)c1 (configuration not stated) | x | -13% | x | x | x
Cc1ccc(OCc2cc(C(=O)NC(C)Cc3cccnc3)no2)cc1C (configuration not stated) | x | 13µM* | u | u | 15%
CNC(=O)c1ccc(NC(=O)CC2SC(N3CCCC3)=NC2=O)cc1 (configuration not stated) | x | 3% | -2% | -2% | 13%
c1ccc2cc(Sc3ncnc4c3oc3ccccc34)ccc2c1 | -21% | 17µM* | u | u | 1%
O=C(Nc1ccccc1)Nc1ccccc1Br | 24% | 24µM* | 4µM* | u | u
N#C/C(=C\c1ccc(-c2ccccc2C(=O)O)o1)c1nc2ccccc2[nH]1 | -6% | 12µM* | 0% | 6% | 12%
CCOc1ccc(N=C(/C(C(=O)C(=O)N2CCOCC2)=C(/O)c2ccccc2)c2ccccc2)cc1 | x | u | u | 4µM* | u
O=C(CSc1nnc2[nH]c(=O)cc(-c3ccccc3)n12)Nc1ccccc1C(F)(F)F | x | 2.7µM* | x | x | x
C/C=C1/C(=O)C[C@H]2[C@@H]3CCC4=CC(=O)CC[C@]4(C)[C@H]3CC[C@]12C | -40% | x | x | x | x
CC1(C)Cc2[nH]c3ccccc3c2C(C)(C)N1 | x | 1% | 3% | -1% | -7%
Cc1noc(C)c1S(=O)(=O)Nc1ccc2c(c1)C(=O)N([C@H](C)CO)C[C@H](C)[C@@H](CN(C)S(=O)(=O)c1ccccc1)O2 | x | x | x | x | 4%
CC(=O)N1CCCN(C(=O)c2cc(COc3c(F)cccc3F)on2)CC1 | x | 3% | 13% | 0% | -2%
CC(=O)c1sc2nsc(SCCN3CCOCC3)c2c1N | x | -19% | 16% | 1% | 6%
COc1ccccc1NC(=O)Nc1sccc1-c1nc2ccccc2s1 | x | u | -3% | 9% | -5%
CC(C)(C)OC(=O)NCCc1nnc(SCC(=O)Nc2ccc(Br)cc2)o1 | x | 1% | 0% | -2% | 1%
COc1ccc(CCNC(=O)CS(=O)(=O)Cc2nc(-c3cccc(Cl)c3)oc2C)cc1OC | 10% | -12% | x | x | x
O=C1C2C3C=CC(C4CC34)C2C(=O)N1/N=C/c1ccc(-c2ccc(Cl)cc2[N+](=O)[O-])o1 (configuration not stated) | -16% | -18% | -4% | 0% | -6%
O=S(=O)(c1ccc(Cl)cc1)c1nc(-c2cccc(Br)c2)oc1NCc1ccccc1 | 9% | -1% | x | x | x
CCOC(=O)c1sc(=NC(=O)c2cccs2)n(C)c1C | 3.2µM* | 1.3µM* | u | 1% | u
Cc1cc(C(=O)COC(=O)CC2Sc3ccccc3NC2=O)c(C)n1-c1ccc(Br)cc1 (configuration not stated) | -56% | -5% | -5% | 2% | 1%
COc1ccc(-c2cc(C(=O)NCC(C)C)no2)cc1 | 11µM* | 2.4µM* | 0.71µM* | 1.4µM* | 2.6µM*
SMILES | SMN2 splice up | FLuc counter | Rab9 promoter act | NPC1 promoter act | ELG1 genotoxic
CCN(Cc1ccccc1)C(=O)c1nn(-c2ccc(OC)cc2)c(=O)c2c1c1ccccc1n2C | 0% | 0% | -7% | -2% | -11%
COc1cccc(Nc2nnc(SCC(=O)N3CCOCC3)s2)c1 | -8% | 19µM* | 15% | 12% | 14%
CCOC(=O)C1C(=O)C=C(c2ccc(C)cc2)CC1c1cccc([N+](=O)[O-])c1 (configuration not stated) | x | 11µM* | 0% | -4% | -6%
Cc1cc(C)n(-c2nnc(NC(C)(C)C)nn2)n1 | 13µM* | 21µM* | 3.2µM* | u | u
c1ccc(CNc2ncnc3c2cnn3Cc2ccccc2)cc1 | 11µM* | 6% | -7% | -23% | 1%
O=C(CSC(=S)N1CCOCC1)Nc1ccc(S(=O)(=O)Nc2ncccn2)cc1 | x | -1% | 7% | -2% | 2%
CCC(=O)Oc1ccc(-c2nc3ccccc3c(=O)o2)cc1 | -5% | 1.7µM* | x | x | x
